Measurements published in PubChem BioAssay (EPA / NIEHS).
Active and inactive are the calls of the source. Rule for the calls: active = hit-call score of the fitted dose curve at least 0.9, where 1 is the maximum; inactive = score below 0.9.

Key:
Settings in all cases: mRNA level, 48 h; actives raise or lower the signal
[1] = read-out: ABC Transporter (ABCB1), ABCB1 (gene 5243); experiment: LTEA_HepaRG_ABCB1: Life Technologies and Expression Analysis (LTEA) Assay for ABC Transporter (ABCB1) using HepaRG (AID 2283460)
How it was run: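 Differentiated human HepaRG cells, plated 48 h then switched to serum-free induction medium, were exposed in duplicate to eight half-log concentrations up to 100 uM in 0.5% DMSO for 48 h. ABCB1 mRNA was measured by TaqMan qRT-PCR, normalized to ACTB/GAPDH/POLR2A.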

[2] = read-out: growth arrest and DNA damage 45 (GADD45B), GADD45B (gene 4616); experiment: LTEA_HepaRG_GADD45B: Life Technologies and Expression Analysis (LTEA) Assay for growth arrest and DNA damage 45 (GADD45B) using HepaRG (AID 2283461)
How it was run: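 Human HepaRG monolayers receive chemicals for 48 h at eight half-log concentrations, highest 100 uM, in 0.5% DMSO. Expression is measured by TaqMan qRT-PCR and normalized to ACTB, GAPDH and POLR2A.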

[3] = read-out: ABC Transporter (ABCC3), ABCC3 (gene 8714); experiment: LTEA_HepaRG_ABCC3: Life Technologies and Expression Analysis (LTEA) Assay for ABC Transporter (ABCC3) using HepaRG (AID 2283462)
How it was run: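 Transcriptional change of ABCC3 in HepaRG after 48 h treatment, determined by qRT-PCR normalized to endogenous controls. Concentrations spanned eight half-log steps to 100 uM in 0.5% DMSO.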

[4] = read-out: ABC Transporter (ABCB11), ABCB11 (gene 8647); experiment: LTEA_HepaRG_ABCB11: Life Technologies and Expression Analysis (LTEA) Assay for ABC Transporter (ABCB11) using HepaRG (AID 2283463)
How it was run: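 Differentiated human HepaRG cells were exposed for 48 h in serum-free induction medium to eight half-log concentrations up to 100 uM in 0.5% DMSO. ABCB11 mRNA was quantified by qRT-PCR, normalized to ACTB, GAPDH and POLR2A, and fitted bidirectionally versus DMSO.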

[5] = read-out: Broad substrate specificity ATP-binding cassette transporter ABCG2 (Homo sapiens) (UniProt Q9UNQ0); experiment: LTEA_HepaRG_ABCG2: Life Technologies and Expression Analysis (LTEA) Assay for ABC Transporter (ABCG2) using HepaRG (AID 2283465)
How it was run: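 Differentiated HepaRG cells in serum-free induction medium were exposed for 48 h, in duplicate, to eight half-log concentrations up to 100 uM in 0.5% DMSO. ABCG2 mRNA was measured by TaqMan qRT-PCR, normalized to ACTB, GAPDH and POLR2A, and fitted bidirectionally versus DMSO.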

[6] = read-out: ATP-citrate lyase (ACLY), ACLY (gene 47); experiment: LTEA_HepaRG_ACLY: Life Technologies and Expression Analysis (LTEA) Assay for ATP-citrate lyase (ACLY) using HepaRG (AID 2283466)
How it was run: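 Differentiated human HepaRG cells in serum-free induction medium exposed 48 h, in duplicate, to eight half-log concentrations from 100 uM top in 0.5% DMSO; ACLY mRNA measured by qRT-PCR, normalized to ACTB, GAPDH, POLR2A, fitted bidirectionally versus DMSO.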

[7] = read-out: Peroxisomal acyl-coenzyme A oxidase 1 (ACOX1) gene, ACOX1 (gene 51); experiment: LTEA_HepaRG_ACOX1: Life Technologies and Expression Analysis (LTEA) Assay for Peroxisomal acyl-coenzyme A oxidase 1 (ACOX1) gene using HepaRG (AID 2283467)
How it was run: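 Differentiated human HepaRG cells were exposed in duplicate for 48 h in serum-free induction medium to eight half-log concentrations up to 100 uM in 0.5% DMSO. ACOX1 mRNA was then quantified by TaqMan qRT-PCR, normalized to ACTB, GAPDH and POLR2A.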

[8] = read-out: Bcl-2 (BAD) gene, BAD (gene 572); experiment: LTEA_HepaRG_BAD: Life Technologies and Expression Analysis (LTEA) Assay for Bcl-2 (BAD) gene using HepaRG (AID 2283469)
How it was run: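 Differentiated human HepaRG cells in serum-free induction medium were exposed in duplicate for 48 h to eight concentrations (top 100 uM, half-log steps, 0.5% DMSO). BAD mRNA was quantified by qRT-PCR normalised to ACTB, GAPDH and POLR2A, with bidirectional fitting versus DMSO.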

[9] = read-out: Bcl-2 (BAX) gene, BAX (gene 581); experiment: LTEA_HepaRG_BAX: Life Technologies and Expression Analysis (LTEA) Assay for Bcl-2 (BAX) gene using HepaRG (AID 2283470)
How it was run: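 Differentiated HepaRG cells exposed 48 h in serum-free induction medium, eight half-log concentrations from 100 uM, in duplicate, 0.5% DMSO vehicle. BAX mRNA by TaqMan qRT-PCR, normalised to ACTB, GAPDH and POLR2A.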

[10] = read-out: adenosine kinase (ADK) gene, ADK (gene 132); experiment: LTEA_HepaRG_ADK: Life Technologies and Expression Analysis (LTEA) Assay for adenosine kinase (ADK) gene using HepaRG (AID 2283471)
How it was run: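 Differentiated HepaRG cells dosed 48 h in serum-free induction medium, 0.5% DMSO vehicle, eight half-log concentrations from 100 uM, in duplicate. ADK mRNA by TaqMan qRT-PCR normalised to ACTB, GAPDH, POLR2A; bidirectional fit versus DMSO.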

[11] = read-out: Alpha-fetoprotein (AFP) gene, AFP (gene 174); experiment: LTEA_HepaRG_AFP: Life Technologies and Expression Analysis (LTEA) Assay for Alpha-fetoprotein (AFP) gene using HepaRG (AID 2283472)
How it was run: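 Differentiated human HepaRG cells exposed 48 h in serum-free induction medium, 8-point half-log series from 100 uM in 0.5% DMSO, duplicate. AFP mRNA by qRT-PCR, normalized to ACTB, GAPDH, POLR2A; bidirectional fit vs DMSO.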

BCL2L11 (gene 10018) = experiment: LTEA_HepaRG_BCL2L11: Life Technologies and Expression Analysis (LTEA) Assay for Bcl-2 (BCL2L11) gene using HepaRG (AID 2283473)
How it was run: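 Human hepatic HepaRG cultures are treated 48 h with test chemicals (maximum 100 uM, 0.5% DMSO vehicle). Expression of BCL2L11 is measured by qRT-PCR against ACTB, GAPDH and POLR2A, with activity in either direction scored relative to vehicle.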

[12] = read-out: Apolipoprotein A-V (APOA5) gene, APOA5 (gene 116519); experiment: LTEA_HepaRG_APOA5: Life Technologies and Expression Analysis (LTEA) Assay for Apolipoprotein A-V (APOA5) gene using HepaRG (AID 2283474)
How it was run: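 Concentration-response of APOA5 expression in HepaRG: eight half-log doses to 100 uM, 48 h, qRT-PCR normalized to ACTB/GAPDH/POLR2A, bidirectional fitting with 0.5% DMSO as baseline.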

[13] = read-out: Apoptosis regulator Bcl-2 (Homo sapiens) (UniProt P10415); experiment: LTEA_HepaRG_BCL2: Life Technologies and Expression Analysis (LTEA) Assay for Bcl-2 gene using HepaRG (AID 2283475)
How it was run: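 Differentiated human HepaRG cells in serum-free induction medium exposed 48 h, in duplicate, to 8-point half-log series from 100 uM in 0.5% DMSO. BCL2 mRNA by qRT-PCR (TaqMan/Fluidigm), normalized to ACTB, GAPDH, POLR2A; bidirectional fit against DMSO.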

[14] = read-out: Bcl-2 (BID) gene, BID (gene 637); experiment: LTEA_HepaRG_BID: Life Technologies and Expression Analysis (LTEA) Assay for Bcl-2 (BID) gene using HepaRG (AID 2283476)
How it was run: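 Gene expression by qRT-PCR in HepaRG cells after 48 h exposure, duplicate wells, eight half-log concentrations topping at 100 uM in 0.5% DMSO. Normalized to ACTB, GAPDH, POLR2A; bidirectional fitting relative to DMSO.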

Caspase-3 (Homo sapiens) = Caspase-3 (Homo sapiens) (UniProt P42574); experiment: LTEA_HepaRG_CASP3: Life Technologies and Expression Analysis (LTEA) Assay for cysteine-aspartic acid protease (CASP3) using HepaRG (AID 2283477)
How it was run: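 Transcript-level assay: CASP3 mRNA in human HepaRG after 48 h treatment, eight half-log concentrations from 100 uM in 0.5% DMSO, quantified by qRT-PCR.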

[15] = read-out: Cytochrome P450 (CYP24A1), CYP24A1 (gene 1591); experiment: LTEA_HepaRG_CYP24A1: Life Technologies and Expression Analysis (LTEA) Assay for Cytochrome P450 (CYP24A1) using HepaRG (AID 2283478)
How it was run: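 Gene expression of CYP24A1 by TaqMan qRT-PCR in HepaRG after 48 h treatment, highest concentration 100 uM; activity fitted in both directions relative to DMSO vehicle.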

[16] = read-out: Cytochrome P450 (CYP1A2), CYP1A2 (gene 1544); experiment: LTEA_HepaRG_CYP1A2: Life Technologies and Expression Analysis (LTEA) Assay for Cytochrome P450 (CYP1A2) using HepaRG (AID 2283479)
How it was run: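 In duplicate wells, HepaRG cultures maintained in 0.5% DMSO were treated 48 h across an 8-point, half-log series topping at 100 uM; phenobarbital (1 mM) served as induction control. Expression was read by qRT-PCR.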

Measured: AC50

Chain of Apoptosis regulator Bcl-2 (Homo sapiens) (P10415 whole entry, looked up): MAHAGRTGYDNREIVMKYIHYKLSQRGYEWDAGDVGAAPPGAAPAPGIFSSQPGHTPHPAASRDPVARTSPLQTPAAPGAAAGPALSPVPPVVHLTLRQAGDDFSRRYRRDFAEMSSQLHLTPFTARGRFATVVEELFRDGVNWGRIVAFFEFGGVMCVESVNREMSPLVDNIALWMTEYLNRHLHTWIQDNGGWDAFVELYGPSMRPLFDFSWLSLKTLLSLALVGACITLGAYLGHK
Chain of Caspase-3 (Homo sapiens) (P42574 whole entry, looked up): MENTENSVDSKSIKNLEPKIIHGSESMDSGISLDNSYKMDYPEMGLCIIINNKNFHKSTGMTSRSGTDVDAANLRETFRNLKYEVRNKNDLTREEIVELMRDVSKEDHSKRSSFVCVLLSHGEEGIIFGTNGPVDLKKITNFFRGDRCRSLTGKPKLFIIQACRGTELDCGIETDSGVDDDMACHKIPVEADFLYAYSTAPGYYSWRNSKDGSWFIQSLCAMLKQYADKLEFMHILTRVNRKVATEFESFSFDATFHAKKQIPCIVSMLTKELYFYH
Chain of Broad substrate specificity ATP-binding cassette transporter ABCG2 (Homo sapiens) (Q9UNQ0 whole entry, looked up): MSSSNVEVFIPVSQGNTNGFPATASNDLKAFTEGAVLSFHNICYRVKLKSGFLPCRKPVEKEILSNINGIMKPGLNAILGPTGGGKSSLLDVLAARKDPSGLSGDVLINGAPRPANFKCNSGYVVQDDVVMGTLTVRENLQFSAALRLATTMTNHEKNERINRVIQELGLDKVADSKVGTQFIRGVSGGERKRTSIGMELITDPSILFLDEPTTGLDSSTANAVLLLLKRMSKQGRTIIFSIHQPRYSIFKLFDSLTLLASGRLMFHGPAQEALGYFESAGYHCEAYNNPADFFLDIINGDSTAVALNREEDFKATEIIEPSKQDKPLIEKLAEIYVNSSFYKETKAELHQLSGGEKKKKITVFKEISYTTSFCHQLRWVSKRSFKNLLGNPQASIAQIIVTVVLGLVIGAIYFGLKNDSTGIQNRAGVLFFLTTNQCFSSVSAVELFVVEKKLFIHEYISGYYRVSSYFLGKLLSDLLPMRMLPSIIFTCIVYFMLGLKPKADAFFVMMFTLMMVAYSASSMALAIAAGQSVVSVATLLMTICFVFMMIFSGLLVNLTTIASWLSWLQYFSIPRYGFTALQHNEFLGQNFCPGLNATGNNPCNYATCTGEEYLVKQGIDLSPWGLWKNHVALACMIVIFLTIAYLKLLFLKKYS

CC(C)(OOC(C)(C)c1ccccc1)c1ccccc1
active: [2] 50 µM
not listed: [16]
inactive: all other assays above

CC(C)(C)OOC(=O)c1ccccc1
not listed: [10] | [11] | [16]
inactive: all other assays above

Cn1cc(-c2ccccc2)c(=O)c(-c2cccc(C(F)(F)F)c2)c1
active: [1] 7.25 µM | [5] 10.6 µM
not listed: [16]
inactive: all other assays above

CNC(=O)Oc1cccc2c1OC(C)(C)C2
active: [2] 50 µM | [4] 28.4 µM
not listed: [11]
inactive: all other assays above

Nc1ccc([N+](=O)[O-])cc1
active: [16] 39.3 µM
not listed: [10] | [11]
inactive: all other assays above

COC(=O)Nc1nc2ccccc2[nH]1
not listed: [16]
inactive: all other assays above
